# Compound activity: PubChem BioAssay, National Center for Advancing Translational Sciences (NCATS)
# Chronic BCR inh = blocks chronic active B-cell receptor signaling; 340,000 tested, 0.05% active; ABC-DLBCL IkBa-CBG/CBR reporter, luminescence ratio, 4 h; Potency, µM (series often up to 46.1 µM), most hits filed as inhibitors; active means well fitted inhibition curve with a large enough effect in the signal ratio, with a control signal flat, not every such curve was filed as active; inconclusive means small, poorly fitted or top-dose-only effect, or effect the other way, or a change in a side signal; the % refers to the signal ratio
#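 Cell line TMD8 (human ABC DLBCL), stably expressing tet-inducible CBG68-IkBa fusion and CBR; IMDM/0.5% FBS; cpd up to 46 uM; dox induction, 4 h, 37C/5% CO2; dual luminescence; green/red ratio; MG132 control.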
# TDP1 cell CPT = DT40-hTDP1 cell growth loss with CPT; chicken DT40 Tdp1-/-;hTDP1 cells + 20 nM CPT, ATP luminescence, 48 h; Potency, µM (titrated, usually from 46.2 µM), hits mostly inhibitors; 420,000 tested, 12% active; further: nearly all actives have a fitted effect of over 55% in size
#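 Chicken DT40 Tdp1-/- cells stably complemented with human TDP1 were seeded at 400 cells/well in medium containing 20 nM camptothecin, exposed to pin-transferred compounds, and grown at 37 °C for at least 48 hr. Viability was read as ATP luminescence.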
# MCF10A rerep = inducers of DNA re-replication in MCF 10A breast cells; MCF 10A DNA re-replication, Hoechst nuclear intensity, 48 h; Potency, µM (titrated, usually from 46.1 µM), most hits filed as activators; 350,000 tested, 2.9% active; AID 624296; further: nearly all actives have a fitted effect of over 50% in size
# IL-1B inflam inh = blocks inflammasome-driven IL-1 beta release. THP-1 LPS/ATP IL-1B secretion, AlphaLISA, 16 h; stronger effect = lower value. activity change, % at 57.5 µM. 360,000 tested, 4.7% active. AID 743279; in the data active means activity change below about -50%; inconclusive means mostly about -30% to -49%
#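 Secreted IL-1B measured by AlphaLISA bead assay after 16 h compound exposure of THP-1 cells; compounds (final up to 57.5 uM) added 1 h before LPS (250 ng/mL) and ATP (1.25 mM) stimulation; lower signal means less secretion.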
# SW480 rerep = induces DNA re-replication in SW480 colon adenocarcinoma cells; SW480 DNA re-replication, Hoechst DNA content imaging, 48 h; Potency, µM (doses to about 46.1 µM), hits mostly activators; 340,000 tested, 1.8% active; AID 624297; further: nearly all actives have a fitted effect of over 55% in size
#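 DNA re-replication was detected as more nuclei of elevated Hoechst intensity after 48 hr exposure to compound (23 nL pinned per well of 250 cells).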
# DT40 TDP1 no CPT = qHTS for Inhibitors of human tyrosyl-DNA phosphodiesterase 1 (TDP1): qHTS in cells in absence of CPT; Potency, µM (highest dose often 46.2 µM), most hits filed as inhibitors; 420,000 tested, 15% active; DT40 Tdp1-/- hTDP1 cells, no CPT, ATP luminescence, 48 h; AID 686978, 2013; further: nearly all actives have a fitted effect of over 55% in size
#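 Growth kinetics read by CellTiter-Glo luminescence after ≥48 hr at 37 °C. Cells: DT40 Tdp1-/- stably carrying human TDP1, 400 per well, compound exposure in the absence of CPT (DMSO vehicle).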
# Numbers stand for hits; - = inactive; ? = inconclusive; . = no result shown; ! = repeats disagree; [ ] = dose if it differs, or a comment. An excerpt weighted towards active compounds, which were near 19% of everything screened. Unless noted, the call rests on the fitted dose curve; in most records, active means well fitted curve in the direction sought with a large enough effect; inconclusive means small, poorly fitted or top-dose-only effect, or another doubt; inactive means no such curve, though single readings can be large; an effect the other way counts as inactive or inconclusive.
SMILES,Chronic BCR inh,TDP1 cell CPT,MCF10A rerep,IL-1B inflam inh,SW480 rerep,DT40 TDP1 no CPT
N=c1c(C(=O)NCc2ccco2)cc2c(=O)n3ccccc3nc2n1CCc1ccccc1,-,18.4µM,8.2µM,-,13µM,20.6µM
COC(=O)/C=C/c1ccc(C(=O)NCC(=O)N[C@@H](CCC(=O)OC)C(=O)N[C@@H](CC(C)C)C(N)=O)cc1,.,-,.,.,.,-
Cc1nc2sccn2c(=O)c1S(=O)(=O)Nc1cc(C(F)(F)F)ccc1Cl,.,-,.,.,.,-
OCC1(Cc2ccccc2Cl)CCN(C/C=C/c2ccccc2)CC1,-,?,-,-,?,18.4µM
COc1ccc(-c2cc(C(=O)N3CCN(C(c4ccccc4)c4ccccc4)CC3)no2)cc1,-,23µM,?,-,-,?
COc1ccccc1-c1ccc(C(=O)N2CCC(N3CCc4ccccc4C3)CC2)c(N(C)CC2COCCO2)n1 (configuration not stated),.,-[9.04 µM],.,.,.,-
COc1ccc(-c2nc(SCC(=O)NCCc3ccc(OC)c(OC)c3)n[nH]2)cc1,.,-,.,.,.,-
CN(C)S(=O)(=O)c1ccc(Cl)c(NC(=O)CN2CCCC2)c1,-,-,-,-,-,-
O=C(NC1CCN(CC(=O)N(c2ccccc2)c2ccccc2)CC1)c1ccc([N+](=O)[O-])cc1,-,?,-,-,-,?
CCOc1cc(N2CCOCC2)c(OCC)cc1NC(=O)c1ccco1,-,-,-,-,-,12µM
CCCCCCN1C[C@H](O)[C@@H](n2cc(-c3ccc(F)cc3)nn2)C[C@@H]1c1ccccc1,.,20.6µM,.,-,.,20.6µM
O=C(CCCCCNC(=O)N1CCn2c1nc1ccccc12)NCCc1ccccc1,-,?,-,-,-,?
CCC(C(=O)NC(C)(C)C)N(Cc1ccccc1Cl)C(=O)c1snc(C(N)=O)c1N (configuration not stated),-,-,-,-,-,-
Cc1ccc(Cn2nnc3c(=O)[nH]c(C4CCN(S(=O)(=O)c5ccc(F)cc5)CC4)nc32)cc1,?,-,-,-,?,-
COc1ccc(NC(C)=O)cc1NC(=O)CN1CCN(CC(=O)Nc2ccccc2Cl)CC1,-,?,-,?,-,20.6µM
COc1cccc(CC(=O)Nc2nc(C)cs2)c1,-,-,-,-,-,-
COc1cc(/C=C2\SC(=S)N(CCC(=O)NC3CCCC3)C2=O)cc(OC)c1OC,-,?,-,?,-,?
O=C(O)/C=C/c1ccc2ccccc2c1,.,-,.,.,.,-
O=C(/C=C/c1ccc(S(=O)(=O)N2CCOCC2)cc1)NCc1ccc(Cl)cc1,-,?,-,-62,-,18µM
CN(C)c1ncc2nc(CCc3ccccc3)c(=O)n(Cc3ccc(F)cc3)c2n1,.,-,.,.,.,-
CC(C)(CNC(=O)/C=C/c1ccc(F)cc1)CNC(=O)/C=C/c1ccc(F)cc1,?,?,-,-88,-,?
COc1ccccc1N1C(=O)c2cccc3c(Cl)ccc(c23)C1=O,-,?,-,-,-,13µM
OCC1=CC[N+]2(Cc3ccccc3)CCC(O)[C@@H]12 (some centres not stated),.,-[9.04 µM],.,.,.,-[9.04 µM]
COc1ccccc1C1C(C(C)=O)=C(O)C(=O)N1c1ccc(O)cc1 (configuration not stated),-,-,-,-,-,-
O=C(NCc1ccccc1)C1c2ccccc2OCC(=O)N1Cc1cccnc1 (configuration not stated),.,-,.,-,.,-
SMILES,Chronic BCR inh,TDP1 cell CPT,MCF10A rerep,IL-1B inflam inh,SW480 rerep,DT40 TDP1 no CPT
CC(/C=C/c1ccccc1)=N\NC(=O)c1ccncc1,-,-,-,-,-,-
Cc1oc(-c2cccc(Cl)c2)nc1CN1CCC(C(=O)NCCCN2CCCC2=O)CC1,-,-,-,-,-,-
COc1ccccc1N1CCN(C(=O)c2cc3cc(F)ccc3[nH]2)CC1,-,?,?,?,-,23.1µM
COc1ccc(NC(=O)C[C@H]2C(=O)N(c3ccc(Br)cc3)C[C@@H]2CSC)cc1,.,?,.,-,.,23µM
CC(C)(C)C(=O)Nc1c2c(nn1-c1ccccc1)CSC2,-,?,-,-,-,23µM
CCOC(=O)c1ccccc1NC(=O)N1CCN2CCCCC2C1 (configuration not stated),.,-,.,.,.,-
COc1ccc(N=C2SC(C(N)=O)CC(=O)N2CCc2ccc(OC)c(OC)c2)cc1 (configuration not stated),-,-,-,-,-,-
N#CC1=C(Nc2ccccc2Cl)SC(c2ccncc2)NC1=O (configuration not stated),.,-,.,-,.,-
CCN(CC)CCN(C(=O)CCOc1ccccc1)c1nc2c(F)cc(F)cc2s1,-,?,-,?,?,18.4µM
Cc1cc(C)cc(N2C(=O)CSC23C(=O)N(CC(=O)NC2CCCCC2)c2ccccc23)c1 (configuration not stated),.,21µM,.,.,.,?
COc1cccc(-c2nc(CS(=O)(=O)CC(=O)Nc3c(C)cccc3C)c(C)o2)c1,-,?,-,-,-,?
O=C1c2cccc3cccc(c23)C(=O)N1OS(=O)(=O)c1ccc(Br)cc1,-,?,-,-,-,10.3µM
Cc1ccc(NC(=O)C2CC(=O)Nc3ncnn32)c(C)c1 (configuration not stated),-,-,-,-,?,-
COc1ccc(CCNC(=O)CN(c2cc(OC)ccc2OC)S(=O)(=O)c2ccccc2)cc1,-,?,-,-,-,?
COC(=O)CN1C(=O)C(C)(C)c2cc(S(=O)(=O)Nc3ccc(Br)cc3F)ccc21,.,-,.,.,.,-
Cc1ccc(-c2cc(-c3ccc(F)cc3)nc(N)c2C#N)o1,?,?,3.66µM,-,11.6µM,18.4µM
Cc1ccc(-c2cc(NC(=O)COc3c(C)cc(C)cc3C)on2)cc1,.,-,.,.,.,-
O=C(/C=C/c1ccc([N+](=O)[O-])cc1)Nc1cccc(C(=O)Nc2ccccc2C(=O)O)c1,?,?,-,-,-,?
O=C(NCCN1CCOCC1)c1cnn2c(-c3ccccc3)cc(-c3ccccc3)nc12,-,?,?,-55,-,23µM
O=[N+]([O-])c1cccc(-c2noc(-c3cccs3)n2)c1,?,-,-,-,-,-
Cc1ccc(CN2C(=O)C(=O)c3cc(C)ccc32)cc1,?,0.58µM,?,-,?,0.65µM
COC(=O)[C@@]12CCCCN1[C@H](c1ccc(-c3ccc(C(C)=O)cc3)cc1)[C@@H]1C(=O)N(C)C(=O)[C@@H]12,-,15µM,-,-,-,23µM
